PubChem BioAssay AID764 (NMMLSC, 2007)
Hit rate of the full screen: of about 190,000 compounds, about 220 (0.12%) were called active. Not shown: some 2% with an inconclusive outcome. Many of the other results were omitted from the sample, so actives are more common in it than they were. A number with no mark means an inactive call.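 How the source made its calls: active means GTP binding at least 20 percentage points away from the 100% baseline, in either direction, so actives lie on both sides; inconclusive means Compound likely fluorescent itself, or too few beads counted; inactive means the rest.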

What follows are compounds tested against Ras-related C3 botulinum toxin substrate 1 (Homo sapiens) (UniProt P63000) (assay: activated Rac1 mutant nucleotide binding changes – biochemical, bead-based flow cytometry, multiplex, fluorescent GTP, primary screen (AID 764)). Details: GST-Rac1 activated beads, at 10 µM, actives lie on both sides, 100% means binding = to untreated wells.

Row | Structure (SMILES) | percent activity (GTP binding)
1 | CC[n+]1c(C)n(-c2ccccc2)c2ccc(NC(C)=O)cc21 | 96%
2 | COc1ccc(OC)c(CNC(=O)c2cc(=O)[nH]c3ccc(S(=O)(=O)N4CCCC4)cc23)c1 | 95%
3 | O=C(CN1CCSCC1)N/N=C/c1ccc(Cl)cc1 | 95%
4 | CSc1ncnc2sc(C)c(C)c12 | 93%
5 | CCOC(=O)C1=C(CC)OC(N)=C(C#N)C1c1ccc(F)cc1F (centres undefined) | 93%
6 | Cc1ccc(SC(CC(=O)c2ccc(C(C)(C)C)cc2)C(=O)O)cc1 (centres undefined) | 74% (active)
7 | Cc1cc(C(=O)Cn2cnc3cc([N+](=O)[O-])ccc3c2=O)c(C)n1CC1CCCO1 (centres undefined) | 90%
8 | N=C1C(c2nc3ccccc3s2)=C(O)CN1NC(=O)c1ccc([N+](=O)[O-])cc1 | 84%
9 | COc1cccc(CC(=O)N2CCCC(CCC(=O)N3CCN(c4ccccn4)CC3)C2)c1 (centres undefined) | 96%
10 | Cc1ccc(CC2CC(=O)N(c3nc(C)cc(C)n3)C2=O)cc1 (centres undefined) | 97%
11 | Cc1ccc(C)c(-n2cc(CN3CCN(C(=O)c4ncn[nH]4)CC3)c(-c3ccccc3)n2)c1 | 95%
12 | CCC(=O)N1CCC(C(N)=O)(N2CCCCC2)CC1 | 96%
13 | Cc1noc(C)c1/C=N/Nc1ccc2ccccc2n1 | 97%
14 | O=C(CSc1ccc(-c2ccco2)nn1)NCc1ccc2c(c1)OCO2 | 96%
15 | CCOc1cc(/C=N/NC(=O)c2ccc(CSc3nncn3C)cc2)ccc1OCC(=O)N1CCOCC1 | 93%
16 | O=C(C1CC1)N1N=C2CCCCC2C1(O)C(F)(F)F (centres undefined) | 96%
17 | Cc1ccc(Nc2c(F)c(F)c(F)c(F)c2C(=O)O)c(C)c1 | 139% [activator] (active)
18 | CCc1ccc(N2CC(O)=C(c3nc4ccccc4c(=O)[nH]3)C2=N)cc1 | 94%
19 | Cc1nc2cc(NCc3cccs3)ccc2n1C | 97%
20 | COc1ccc(/C=C/C(=O)c2cc(Br)ccc(=O)c2O)cc1 | 78% (active)
21 | CNC(=O)COc1ccc(S(=O)(=O)Nc2ccccc2)cc1 | 98%
22 | O=C(c1ccc2ccccc2n1)N1CCN(c2ccccc2Cl)CC1 | 95%
23 | Cc1nnc(CN(C)Cc2cn[nH]c2-c2ccc(-c3ccccc3)cc2)o1 | 97%
24 | OCCC1CN(Cc2cccc(OC3CCCC3)c2)CCN1Cc1ccsc1 (centres undefined) | 95%
25 | O=C(Nc1ccc2c(c1)C(=O)OC2)Nc1cccc2ccccc12 | 96%
26 | Cc1ccc(CSCC(N)C(=O)O)cc1 (centres undefined) | 97%
27 | CCOC(=O)C1CCN(S(=O)(=O)c2cc(F)ccc2OC)CC1 | 96%

Row | Structure (SMILES) | percent activity (GTP binding)
28 | CCOC(=O)CNc1nc(Cl)nc(Nc2ccccc2)n1 | 96%
29 | COc1ccc(N(CC(=O)Nc2ccc(C)cc2C)S(=O)(=O)c2ccccc2[N+](=O)[O-])c(OC)c1 | 93%
30 | O=C(Cc1ccc(Cl)cc1)NCc1nc(-c2ccccc2)no1 | 91%
31 | CCOC(=O)CNC(=O)/C(=C\c1ccc(F)cc1)NC(=O)c1ccccc1 | 95%
32 | Cc1ncc([N+](=O)[O-])n1CCOC(=O)c1ccc(Br)cc1 | 91%
33 | CCN(CC)S(=O)(=O)c1ccc(N2CCOCC2)c(NC(=O)C2COc3ccccc3O2)c1 (centres undefined) | 97%
34 | O=S(=O)(NCCc1ccc(F)cc1)c1cccc2cccnc12 | 96%
35 | O=C1c2ccccc2C(=O)N1CCC(O)C[N+](=O)[O-] (centres undefined) | 98%
36 | O=C(CN1CCN(C/C=C/c2ccccc2)CC1)Nc1ccc(F)cc1F | 93%
37 | O=C(O)c1cccc(NC(=O)c2cc(-c3cccc(Cl)c3)nc3ccccc23)c1 | 93%
38 | Cc1cc(N2CCOCC2)nc2ccc(NC(=S)N3CCN(Cc4ccccc4)CC3)cc12 | 96%
39 | O=C(CP(=O)(c1ccccc1)c1ccccc1)N1CCOCC1 | 92%
40 | Cc1ccc(C)c(NC(=O)CCC(=O)N/N=C2/CC(=O)CC(C)(C)C2)c1 | 96%
41 | COc1cccc(/C=C2\SC(=N)N(c3ccc(F)cc3)C2=O)c1 | 93%
42 | CCOC(=O)N1CCN(CCC(=O)Nc2cc(OC)ccc2OC)CC1 | 96%
43 | C=CCN(CC=C)S(=O)(=O)c1ccc(C(=O)Nc2nc3c(s2)CCc2ccccc2-3)cc1 | 54% (active)
44 | COc1cccc(Cn2cnc3c([N+](=O)[O-])c(C)c(C)cc32)c1 | 96%
45 | CCc1ccc(-n2c(SCc3cc(=O)n4cc(Br)ccc4n3)nc3[nH]ncc3c2=O)cc1 | 94%
46 | CN(C)CCOc1cccc(Br)c1 | 95%
47 | C=CCn1c(CNC(=O)c2ccco2)nnc1SCC(=O)c1ccc(OC)cc1 | 97%
48 | COc1ccc(NC(=O)c2c(SC)nsc2SC)cc1 | 100%
49 | CCOc1ccc(CN2CCN(Cc3ccc(C)o3)CC2CCO)cc1 (centres undefined) | 96%
50 | Cn1cccc1/C=C1\SC(=O)N(CC(=O)Nc2ccc(F)cc2)C1=O | 95%
51 | CC(C(=O)NCC1CCCCC1)N(C)Cc1cccc(Cl)c1 (centres undefined) | 95%
52 | Cc1cnc(C(=O)OCC(=O)N2CCc3ccccc32)cn1 | 96%
53 | O=C(c1ccncc1)N1CCN(c2ccc3ccccc3n2)CC1 | 98%
54 | COCCCNC(NC(=O)c1ccc(OC)cc1)C(Cl)(Cl)Cl (centres undefined) | 95%
